{"source": "the supplement of paper PMC6992640"}
{"tested_on": "WHIM2 (cells of a triple-negative basal-like breast cancer xenograft)", "assay": "cell viability of combination (% of vehicle); higher = less cytotoxic", "conditions": "1 µM; 72 h; partner dose: 10 nM", "protocol": "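PDX cells were treated for 72 h with each drug at 1 µM plus afatinib (10 nM; 1 µM for WHIM30). Luciferase viability is expressed as percent of vehicle.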"}
{"molecule": "CCCCCCCCCCCCCCCC[N+](C)(C)C.[Br-]", "note": "[Cetrimonium Bromide (CTAB)] + CN(C)C/C=C/C(=O)Nc1cc2c(Nc3ccc(F)c(Cl)c3)ncnc2cc1O[C@H]1CCOC1 [Afatinib]", "cell viability of combination": 38}
{"molecule": "Cc1cc(C(C#N)c2ccc(Cl)cc2)c(Cl)cc1NC(=O)c1cc(I)cc(I)c1[O-].[Na+]", "note": "(stereo not given) [Closantel Sodium] + CN(C)C/C=C/C(=O)Nc1cc2c(Nc3ccc(F)c(Cl)c3)ncnc2cc1O[C@H]1CCOC1 [Afatinib]", "cell viability of combination": 49.1}
{"molecule": "CCCCCCCCCCCCCCCC[n+]1ccccc1.[Cl-]", "note": "[Cetylpyridinium Chloride] + CN(C)C/C=C/C(=O)Nc1cc2c(Nc3ccc(F)c(Cl)c3)ncnc2cc1O[C@H]1CCOC1 [Afatinib]", "cell viability of combination": 32.2}
{"molecule": "CCCCCCCCCCCC[N+](C)(C)CCOc1ccccc1.[Br-]", "note": "[Domiphen Bromide] + CN(C)C/C=C/C(=O)Nc1cc2c(Nc3ccc(F)c(Cl)c3)ncnc2cc1O[C@H]1CCOC1 [Afatinib]", "cell viability of combination": 41.6}
{"molecule": "Cc1cc(C(C#N)c2ccc(Cl)cc2)c(Cl)cc1NC(=O)c1cc(I)cc(I)c1O", "note": "(stereo not given) [Closantel] + CN(C)C/C=C/C(=O)Nc1cc2c(Nc3ccc(F)c(Cl)c3)ncnc2cc1O[C@H]1CCOC1 [Afatinib]", "cell viability of combination": 47}
